PubChem BioAssay (NCATS)
Results filed as inconclusive are left out. A call without a number means that no potency is given here. The source made the active and inactive calls. Calls follow the shape of the dose curve; as a rule, active = well fitted curve in the direction sought with a large enough effect; inconclusive = small, poorly fitted or top-dose-only effect, or another doubt; inactive = no such curve, though single readings can be large; an effect the other way counts as inactive or inconclusive.

Columns and labels:
[1] = molecular target: Glutathione peroxidase 1 (Homo sapiens) (UniProt P07203); test: Primary qHTS Assay for Inhibitors of Recombinant Selenoprotein Glutathione Peroxidase 1 (GPX1) (AID 1845191); also: nearly all actives have a fitted effect of over 65% in size; also: potency is read from the fitted curve at half-maximal effect
Chain of Glutathione peroxidase 1 (Homo sapiens) (P07203 whole entry, looked up): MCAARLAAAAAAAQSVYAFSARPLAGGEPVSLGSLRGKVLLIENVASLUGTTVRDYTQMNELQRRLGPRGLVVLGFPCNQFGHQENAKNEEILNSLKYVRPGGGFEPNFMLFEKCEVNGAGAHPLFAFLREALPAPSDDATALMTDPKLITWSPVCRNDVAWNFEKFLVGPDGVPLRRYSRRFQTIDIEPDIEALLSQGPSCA
Procedure, shortened: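 Recombinant GPX1 (10 nM final) was preincubated with compound for 30 min at room temperature, then reacted with 1 mM GSH, 0.5 mM CHP, 0.5 mM NADPH and 100 nM glutathione reductase; NADPH fluorescence (340/450 nm) was read at 0 and 15 min.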

[2] = molecular target: Luciferin 4-monooxygenase (Photinus pyralis) (UniProt P08659); test: Primary firefly luciferase (FLuc) qHTS assay for identification of artifact compounds. (AID 1845220); also: nearly all actives have a fitted effect of over 60% in size
Procedure, shortened: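 Reaction readout was CCD-imaged luminescence, taken 5 min after adding 10 nM purified firefly enzyme to compound-treated wells holding 10 uM luciferin and ATP in pH 7.6 buffer.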

[3] = tested on: Nanoluciferase (engineered Oplophorus gracilirostris luciferase); test: Primary Nanoluciferase (NLuc) qHTS assay for identification of artifact compounds. (AID 1845222);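 also: NLuc secreted into diluted conditioned medium of S16 cells; series mostly up to about 54 µM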
Procedure, shortened: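 Concentration-response data were obtained by luminescence after 5 min with Nano-Glo substrate at 1:100. The enzyme was diluted S16 NLuc-expressing cell medium, preincubated with compound for 15 min at RT. Curves were fitted with a 4-parameter Hill model.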

[4] = Primary redox qHTS assay for identification of artifact compounds. (AID 1845223)
Procedure, shortened: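 Amplex Red (25 uM) and HRP (250 mU/mL) in HBSS, with compounds for 15 min, then 250 uM DTT for 30 min, room temperature, dark. Fluorescence 525/598 nm read; normalized to DMSO and 10 uM DA3003; Hill fit.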

[5] = Primary fluorescence-based thiol-reactive (MSTI) qHTS assay for identification of artifact compounds. (AID 1845221); also: nearly all actives have a fitted effect of over 65% in size; also: potency is read from the fitted curve at half-maximal effect;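 as to activity change, negative = thiol reactive: series mostly up to about 54 µM; thiol-reactive compounds lower the probe fluorescence signal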
Procedure, shortened: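 A multi-concentration qHTS design tested compounds against 4 uM MSTI, pH 7.4 phosphate-buffered saline. Plates were protected from light for 1 h at room temperature before imaging fluorescence.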

[6] = molecular target: Phospholipid hydroperoxide glutathione peroxidase GPX4 (Homo sapiens) (UniProt P36969); test: Primary qHTS Assay for Inhibitors of Recombinant Selenoprotein Glutathione Peroxidase 4 (GPX4) (AID 1845192); also: series mostly up to about 50 µM; nearly all actives have a fitted effect of over 65% in size
Chain of Phospholipid hydroperoxide glutathione peroxidase GPX4 (Homo sapiens) (P36969 whole entry, looked up): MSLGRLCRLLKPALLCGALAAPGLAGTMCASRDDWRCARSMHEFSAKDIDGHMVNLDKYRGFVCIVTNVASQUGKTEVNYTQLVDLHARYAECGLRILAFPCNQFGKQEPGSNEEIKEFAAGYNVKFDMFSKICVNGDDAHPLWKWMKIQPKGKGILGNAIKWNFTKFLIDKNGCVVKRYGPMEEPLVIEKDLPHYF
Procedure, shortened: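 GR-coupled readout: 100 nM GR, 1 mM GSH, 0.5 mM NADPH; NADPH fluorescence (ex 340/em 450 nm) read at t=0 and after 15 min RT. GPX4 200 nM, preincubated 30 min with compound; substrate 0.5 mM CHP.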

**Q.** Which Potency [1] does the source give for `NCc1c[nH]c(=S)n1C1CCc2c(F)cc(F)cc2C1` (centres undefined) here?
**A.** 22.7 µM (active)

**Q.** And the Potency [2]?
**A.** inactive

**Q.** And the Potency [3]?
**A.** inactive

**Q.** And the Potency [4]?
**A.** inactive

**Q.** For `COC(=O)c1cc(CN2CCN(C(=N)N)CC2)cc(C(=O)N2CCN(C(=O)c3ccc(C(=N)N)cc3)CC2)c1`, which Potency [1] is on record?
**A.** inactive

**Q.** And the Potency [2]?
**A.** inactive

**Q.** What about the Potency [5] of the same compound?
**A.** inactive

**Q.** And the Potency [3]?
**A.** inactive

**Q.** What about the Potency [4] of the same compound?
**A.** inactive

**Q.** With `COC(=O)C1=CO[C@@H](O[C@@H]2O[C@H](CO[C@@H]3O[C@H](COC(=O)/C=C/c4ccc(O)cc4)[C@@H](O)[C@H](O)[C@H]3O)[C@@H](O)[C@H](O)[C@H]2O)[C@@H]2C(CO)=CC[C@H]12` as the compound, how does the Potency [1] read?
**A.** inactive

**Q.** And the Potency [2]?
**A.** inactive

**Q.** What about the Potency [5] of the same compound?
**A.** inactive

**Q.** And the Potency [4]?
**A.** inactive

**Q.** Which results are given for `CCC(=O)O[C@]1(C(=O)CCl)[C@@H](C)C[C@H]2[C@@H]3C[C@H](F)C4=CC(=O)C=C[C@]4(C)[C@@]3(F)[C@@H](O)C[C@@]21C`?
**A.** Potency [1]: inactive; Potency [2]: inactive; Potency [5]: inactive; Potency [3]: inactive; Potency [4]: inactive

**Q.** With `CN[C@@H]1[C@@H](O)[C@@H](O[C@@H]2[C@@H](O)[C@H](O[C@H]3O[C@H](CN)[C@@H](O)[C@H](O)[C@H]3O)[C@@H](N)C[C@H]2NC(=O)[C@@H](O)CN)OC[C@]1(C)O` as the compound, how does the Potency [1] read?
**A.** inactive

**Q.** What about the Potency [2] of the same compound?
**A.** inactive

**Q.** And the Potency [5]?
**A.** inactive

**Q.** What about the Potency [3] of the same compound?
**A.** inactive

**Q.** What about the Potency [4] of the same compound?
**A.** inactive

**Q.** Which results are given for `COc1cc(C2Oc3c(OC)cc(/C=C/C(=O)OC[C@H]4O[C@@H](OC(C)(C)C(=O)O)[C@H](O)[C@@H](O)[C@@H]4O)cc3C2CO)ccc1O` (some centres undefined)?
**A.** Potency [1]: inactive; Potency [2]: inactive; Potency [5]: inactive; Potency [3]: inactive; Potency [4]: inactive

**Q.** With `C=C1CCC2C(C)(CO[C@@H]3O[C@H](CO)[C@@H](O)[C@H](O)[C@H]3O)C(O)CCC2(C)C1C(=O)CC1=CCOC1=O` (some centres undefined) as the compound, how does the Potency [1] read?
**A.** inactive

**Q.** And the Potency [2]?
**A.** inactive

**Q.** What about the Potency [5] of the same compound?
**A.** 10.3 µM (active)

**Q.** And the Potency [4]?
**A.** inactive

**Q.** Which results are given for `C=C1C[C@]23C[C@H]1CC[C@H]2[C@]1(C)CCC[C@@]2(CO)C(=O)O[C@H]([C@H]21)[C@@H]3O`?
**A.** Potency [1]: inactive; Potency [2]: inactive; Potency [5]: inactive; Potency [3]: inactive; Potency [4]: inactive

**Q.** For `CC1=CC(=O)C[C@H]2[C@@H]1CC[C@@H](C)[C@]21CO[C@H](c2ccoc2)C1=O`, which Potency [1] is on record?
**A.** inactive

**Q.** And the Potency [2]?
**A.** inactive

**Q.** What about the Potency [5] of the same compound?
**A.** inactive

**Q.** And the Potency [4]?
**A.** inactive

**Q.** Which Potency [1] does the source give for `CNC(=O)Nc1ccc(OC)c(NC(=O)NC(=O)c2cc(F)c(F)cc2Cl)c1` here?
**A.** inactive

**Q.** What about the Potency [6] of the same compound?
**A.** inactive

**Q.** What about the Potency [4] of the same compound?
**A.** inactive

**Q.** For `C/C(=C/CCC(CO)C1CCC2(C)C3CCC4C(C)(C)C(OC5OC(CO)C(O)C(O)C5O)CC(O)C45CC35CCC12C)COC1OC(CO)C(O)C(O)C1O` (centres undefined), which Potency [1] is on record?
**A.** inactive

**Q.** What about the Potency [2] of the same compound?
**A.** inactive

**Q.** And the Potency [5]?
**A.** inactive

**Q.** What about the Potency [3] of the same compound?
**A.** inactive

**Q.** What does the source list for `COc1ccc2c(c1)O[C@H](O[C@@H]1O[C@H](CO)[C@@H](O)[C@H](O)[C@H]1O)C(=O)N2`?
**A.** Potency [1]: inactive; Potency [2]: inactive; Potency [3]: inactive; Potency [4]: inactive

**Q.** Which Potency [1] does the source give for `C[C@@H]1CC[C@]2(C(=O)O[C@@H]3O[C@H](CO)[C@@H](O)[C@H](O)[C@H]3O)CC[C@]3(C)C(=CCC4[C@@]5(C)C[C@@H](O)[C@H](O)C(C)(C)C5CC[C@]43C)C2[C@]1(C)O` (some centres undefined) here?
**A.** inactive

**Q.** What about the Potency [2] of the same compound?
**A.** inactive

**Q.** What about the Potency [5] of the same compound?
**A.** inactive

**Q.** And the Potency [3]?
**A.** inactive

**Q.** What about the Potency [4] of the same compound?
**A.** inactive

**Q.** Which Potency [1] does the source give for `CCS(=O)(=O)N1CCC([C@@H](C)n2c(C)c(C(=O)NCc3c(OC)cc(C)[nH]c3=O)c3ccccc32)CC1` here?
**A.** inactive

**Q.** What about the Potency [2] of the same compound?
**A.** inactive

**Q.** And the Potency [5]?
**A.** inactive

**Q.** And the Potency [3]?
**A.** inactive

**Q.** Which results are given for `CN1C(=O)c2ccccc2-n2c(nc3ccccc3c2=O)/C1=C/c1ccccc1`?
**A.** Potency [1]: inactive; Potency [2]: inactive; Potency [5]: inactive; Potency [3]: inactive; Potency [4]: inactive

**Q.** Which Potency [1] does the source give for `COC(=O)CC1(O)C(=O)Nc2ccccc21` (centres undefined) here?
**A.** inactive

**Q.** And the Potency [2]?
**A.** inactive

**Q.** What about the Potency [3] of the same compound?
**A.** inactive

**Q.** What about the Potency [4] of the same compound?
**A.** inactive

**Q.** Which results are given for `CCC(CCO[C@@H]1O[C@H](CO[C@H]2OC[C@](O)(CO)[C@H]2O)[C@@H](O)[C@H](O)[C@H]1O)C(C)(C)O` (some centres undefined)?
**A.** Potency [1]: inactive; Potency [2]: inactive; Potency [5]: inactive; Potency [3]: inactive; Potency [4]: inactive

**Q.** For `COc1cccc(-c2ccc([C@@H](Oc3cc(-c4ccc(C[C@H](N)C(=O)O)cc4)nc(N)n3)C(F)(F)F)cc2)c1`, which Potency [1] is on record?
**A.** inactive

**Q.** And the Potency [2]?
**A.** inactive

**Q.** And the Potency [5]?
**A.** inactive

**Q.** What about the Potency [3] of the same compound?
**A.** inactive

**Q.** And the Potency [4]?
**A.** inactive

**Q.** Which results are given for `C/C=C(\C)C(=O)O[C@H]1[C@H](O)[C@]2(COC(C)=O)[C@H](O)C[C@]3(C)C(=CCC4[C@@]5(C)CC[C@H](O[C@@H]6O[C@H](C(=O)O)[C@@H](O[C@@H]7O[C@H](CO)[C@@H](O)[C@H](O)[C@H]7O)[C@H](O)[C@H]6O[C@@H]6O[C@H](CO)[C@@H](O)[C@H](O)[C@H]6O)[C@](C)(CO)C5CC[C@]43C)[C@@H]2CC1(C)C` (some centres undefined)?
**A.** Potency [1]: inactive; outcome [2]: inactive [at 11.6 µM]; activity change, negative = thiol reactive [5]: 113% [at 11.5 µM] (inactive); redox activity (% of DA3003) [4]: 2.47% [at 11.5 µM] (inactive)
